# p-CIP stab down: p/CIP protein destabilization; F442A p/CIP-EGFP cells, EGFP fluorescence, 16 h; decrease of EGFP signal, % at 10 µM; 0.01% of 290,000 active; AID 1984;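 active = EGFP signal decrease of at least 30% at 10 µM or well 3 SD below plate mean, unless failing retest; inactive = the rest, including hits failing retest or dose response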
# HIF activator: HIF pathway transcriptional activation. U2OS HRE-luciferase reporter, luminescence; normalized: DMSO 0%, desferrioxamine 100%. 0.32% of 300,000 active. activation, % at 7.5 µM (by protocol);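 active = mean activation of at least 10% of the iron chelator positive control signal, with at least half of replicates also reaching 10%; inconclusive = mean and replicate majority disagree about reaching 10%; inactive = mean and most replicates under 10%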
# PolyA inh: blocks polyadenylation in yeast reporter cells | S. cerevisiae SKY197-pL101 polyadenylation reporter, beta-gal luminescence; efflux-impaired pdr1/pdr3 knockout yeast; score 100 = 6 SD above DMSO | 0.02% of 300,000 active | activity score, % at 12 µM;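 active = lowest replicate activity score at least 50, where 100 means six control SD above control mean; inconclusive = lowest score under 50 but half or more replicates reach 50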;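 also: yeast exposed to compound for 9 h at 30 °C; higher score means more reporter readthrough which indicates perturbed polyadenylation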
# Platelet DG rel: modulates dense granule release in human platelets; human platelet-rich plasma, SFLLRN dense granule ATP release, luminescence; inhibition, %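 (compounds screened at 7.5 µM in platelet-rich plasma)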; 0.22% of 300,000 active; AID 1663;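 active = mean replicate score, as percent of positive control, at or above 50; inconclusive = mean below 50 but at least one replicate at or above 50; inactive = mean and every replicate below 50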
# AHR activator: human AHR activation | P35869 | AHR-responsive luciferase reporter cells, luminescence | activation, % at 5 µM | 2.5% of 320,000 active | AID 2796; in the data active = activation above about 47%;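 also: 0% = vehicle wells and 100% = reference agonist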
# * hit, by the source's call; ? = inconclusive; . = no result given. Hits are enriched below; roughly 2.8% of the tested compounds scored in any of these assays.
SMILES,p-CIP stab down,HIF activator,PolyA inh,Platelet DG rel,AHR activator
COc1ccccc1NS(=O)(=O)c1cccc(C(=O)N2CCN(C(=O)c3ccco3)CC2)c1,.,.,.,.,1
COc1ccc2nc(NC(=O)Nc3ccccc3OC)sc2c1,-24,?,-24,5,2
Cc1cc(C)n2ncc(C(=O)NCc3cccnc3)c2n1,6,0,-11,-2,68*
O=C(C1CCCC1)N1CCCC(Nc2ccc(F)cc2)C1 (stereo unspecified),3,0,-14,-1,5
COc1ccc(NC(=O)/C(Cl)=C(/Cl)S(=O)Cc2ccccc2)cn1 (stereo unspecified),-14,-4,-35,57*,-13
COC(=O)c1ccc2[nH]c(C3(O)CCCCC3)c(C)c2c1,.,.,.,.,0
COc1ccc2c(=O)c3c(=O)n(-c4ccc(C)cc4)c(-c4ccccc4)nc3oc2c1,-7,1,5,3,1
Cc1cc(NC(=O)c2ccc(F)cc2)n(CCOC(=O)c2ccc(F)cc2)n1,-19,0,17,6,50*
COc1ccccc1CNC(=O)CN(C)S(=O)(=O)c1cccc2cccnc12,-10,0,-7,6,4
COc1cccc(-c2nc(-c3ccccn3)no2)c1,-27,-3,-6,26,64*
Cc1ccc(NC(=O)CCn2cc(C(F)(F)F)ccc2=O)cc1,-11,-1,1,7,1
CC(=O)N1N=C(c2ccccc2OC(=O)/C=C/c2ccccc2)CC1c1ccccc1 (stereo unspecified),-8,0,0,-12,0
COc1ccccc1C(=O)Nc1ccnn1C1CCN(CCCc2ccccc2)CC1,-6,0,17,8,1
Cn1c(C(=O)NCc2ccc3c(c2)OCO3)cc2sccc21,-22,0,5,6,13
S=C(Nc1cccnc1)Nc1cccc2cnccc12,52*,-2,0,8,15
NCCSc1c(-c2ccc(Cl)cc2)[nH]c2ccccc12,-6,2,-4,4,48*
CC(=O)Nc1ccc(S(=O)(=O)NC2=C(N3CCN(c4ccc(F)cc4)CC3)C(=O)c3ccccc3C2=O)cc1,-5,0,-10,-25,85*
COc1ccc(NC(=O)c2ccccc2NC(=O)c2ccco2)cc1,-22,4,-4,13,63*
Cc1ccc(S(=O)(=O)N2CCCCC2)cc1NC(=O)c1cc(F)c(F)c(F)c1F,.,.,.,.,0
Cc1ccc(N=Nc2c(C)[nH][nH]c2=O)c(C)c1,-2,6,-15,3,48*
CC(=O)c1cccc(NC(=O)Nc2cccnc2)c1,-1,3,-10,9,65*
O=C(N/N=C\c1c(O)ccc2ccccc12)c1cncc(Br)c1,-30,26*,-22,1,67*
Cc1ccc(-c2nnc(-c3ccc4c(c3)OCO4)o2)cc1,3,3,.,2,79*
COc1ccccc1Nc1nc(-c2sc(NC(=O)c3ccco3)nc2C)cs1,0,0,5,-7,79*
CC1CN(C(=O)Nc2ccc3c(c2)OCO3)CC(C)O1 (stereo unspecified),7,1,7,-4,52*
SMILES,p-CIP stab down,HIF activator,PolyA inh,Platelet DG rel,AHR activator
CCc1ccc2nc(/N=C(\N)NC(=O)c3ccccc3)nc(C)c2c1,-12,1,-12,-3,25
COc1ccccc1NC(=O)c1ccc(CSc2ncccn2)cc1,-12,0,8,2,5
C=CCc1cccc(CNc2ccc(Br)cc2)c1O,-6,0,3,4,71*
CCN(CC)S(=O)(=O)c1cccc(NC(=O)/C=C/c2ccc([N+](=O)[O-])cc2)c1,7,0,14,-4,7
CC1CCN(C(=O)c2cc(-c3ccccc3O)on2)CC1,-15,3,-3,1,0
O=C1c2ccccc2C(O)N1CCN1CCOCC1 (stereo unspecified),-9,0,8,53*,1
Cn1c(C(=O)Nc2ccccc2)cc2sccc21,-5,6,-12,0,56*
CCn1c(SCC(=O)Nc2ccc3c(c2)OCCO3)nnc1C1CC1,16,0,-2,-3,6
O=C(CSc1nccc(=O)[nH]1)NCc1ccc(Cl)cc1,4,0,1,-1,2
CCOc1ccc(C(=O)Nc2cccc(C)n2)cc1,-13,1,-6,30,11
COc1ccccc1NC(=O)c1ccc2c(c1)N(CC#N)C(=O)C(C)(C)O2,-17,0,0,8,62*
CCOC(=O)CNC(=O)N1CCc2ccc(NC(=O)c3ccccc3OC)cc2C1,-3,0,-8,1,37
CCOC(=O)C(=CN=C(N)Nc1nc2ccccc2o1)C(=O)OCC,-16,2,-6,2,63*
C#CCNC(=O)C(C)c1ncc(C(F)(F)F)cc1Cl (stereo unspecified),8,0,18,3,-1
Cn1c(=O)cc(C(=O)N/N=C/c2ccc(Cl)cc2)[nH]c1=O,-4,0,-11,6,1
C(=N\Nc1nc2ccccc2[nH]1)/c1ccc2c(c1)OCCO2,0,-5,-12,4,-3
COc1cccc(N=NC2C(=O)N(C(N)=S)N=C2C)c1 (stereo unspecified),.,2,-4,-1,23
O=C1c2ccccc2CC1Sc1nnc(-c2ccncc2)o1 (stereo unspecified),2,0,10,0,63*
NC(=O)c1ccsc1NC(=O)COC(=O)Cc1cccc2ccccc12,-21,0,10,-2,-1
C=CCOn1c(=O)c(-c2ccc(F)cc2)[n+]([O-])c2ccccc21,-7,0,-11,-1,.
O=[N+]([O-])c1ccc2nc(SCc3cn4cccnc4n3)[nH]c2c1,-4,0,7,2,51*
CCN(CC)S(=O)(=O)c1ccc(Cl)c(NC(=O)c2cc(Cl)cc(Cl)c2)c1,-10,0,-2,-1,0
Oc1c(C=C2N=c3ccccc3=N2)sc(=S)n1C1CCCC1,4,1,-21,-8,59*
Cc1cccc(Nc2nc(-c3sc(C)nc3C)cs2)c1,-1,4,-6,-3,70*
CCOC(=O)c1sc(NC(=O)CCCn2nc([N+](=O)[O-])c(Cl)c2C)c(C(=O)OCC)c1C,-1,0,-2,11,-1
O=P(O)(Cc1ccccc1)Cc1ccccc1,-13,-1,-3,2,-2
S=C(Nc1ccc2c(c1)OCO2)Nc1ccc2c(c1)OCO2,5,2,-17,16,68*
O=C(O)c1cc(-c2ccc(Cl)cc2)n(-c2ccc(F)cc2)n1,-6,-2,2,-3,4
COc1ccc(C(CNC(=O)c2ccc(-c3cccc(C(F)(F)F)c3)o2)N2CCOCC2)cc1 (stereo unspecified),.,0,-5,-29,0
Cn1c(SCC(=O)NCC2CCCO2)ncc(C(=O)Nc2ccc(F)cc2)c1=O (stereo unspecified),.,0,-11,16,51*

# Source: PubChem (several laboratories)
